An excerpt weighted towards active compounds, which were near 8.8% of everything screened.
Lamin A splicing: qHTS Assay for Modulators of Lamin A Splicing. HeLa LMNA splicing GFP/RFP minigene ratio, 48 h. Potency, µM (doses to about 46.1 µM), usual class: inhibitors. 200,000 tested, 0.01% active. AID 1487, 2009; active = well fitted inhibition curve with a large enough effect in the signal ratio, with a control signal flat, not every such curve was filed as active; inconclusive = small, poorly fitted or top-dose-only effect, or effect the other way, or a change in a side signal; the % refers to the signal ratio
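Read-out is the ratio of GFP to DsRed2 object intensity, acquired by 488 nm laser-scanning cytometry on HeLa lamin A-EGFP minigene reporter cells. Compound incubation 48 hrs at 37 °C in Opti-MEM with 2% FBS; DMSO 0.5% final.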
ALDH1A1 block: qHTS Assay for Inhibitors of Aldehyde Dehydrogenase 1 (ALDH1A1); Aldehyde dehydrogenase 1A1 (Homo sapiens), P00352; Purified ALDH1A1, NADH fluorescence, propionaldehyde substrate; Potency, µM (doses to about 75.3 µM), hits mostly inhibitors; 220,000 tested, 7.3% active; active = well fitted inhibition curve with a large enough effect, not every such curve was filed as active; inconclusive = small, poorly fitted or top-dose-only effect, or another doubt; inactive = no such curve, though single readings can be large or run the other way
HTT ATP protect: qHTS Multiplex Assay to Identify Dual Action Probes in a Cell Model of Huntington: Cytoprotection (ATP); PC12 HTT-Q103 induced, cytoprotection, ATP luminescence, 40 h; Potency, µM (doses to about 56.4 µM), actives largely listed as activators; 230,000 tested, 0.14% active; AID 1471, 2008; note: nearly all actives have a fitted effect of over 45% in size
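PC12 cells stably carrying ecdysone-inducible Htt exon 1 (Q103)–GFP were induced with 100 nM tebufenozide (final) alongside library compounds in a dose series. Cytoprotection was scored as retained ATP by ATPlite luminescence.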
HPGD block: qHTS Assay for Inhibitors of HPGD (15-Hydroxyprostaglandin Dehydrogenase) | 15-hydroxyprostaglandin dehydrogenase [NAD(+)] (Homo sapiens), P15428 | purified HPGD, NADH fluorescence kinetic, PGE2 substrate | Potency, µM, hits mostly inhibitors | 150,000 tested, 4.3% active | AID 894, 2007; active = well fitted inhibition curve with a large enough effect, not every such curve was filed as active; inconclusive = small, poorly fitted or top-dose-only effect, or another doubt; inactive = no such curve, though single readings can be large or run the other way
Target sequence (P15428 whole entry, looked up): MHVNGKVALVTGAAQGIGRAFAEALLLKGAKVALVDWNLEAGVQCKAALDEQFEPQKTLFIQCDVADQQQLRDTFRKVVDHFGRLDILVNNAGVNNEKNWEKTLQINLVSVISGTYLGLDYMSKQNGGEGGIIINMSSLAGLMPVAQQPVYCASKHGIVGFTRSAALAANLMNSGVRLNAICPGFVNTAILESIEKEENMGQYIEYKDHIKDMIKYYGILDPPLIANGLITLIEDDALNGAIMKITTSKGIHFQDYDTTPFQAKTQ
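20 nM HPGD preincubated 15 min at room temperature with compound in 50 mM Tris-HCl pH 8, 0.01% Tween 20. Started with 1 mM NAD+ and 30 uM prostaglandin E2; NADH fluorescence (360/450 nm) read 5 times over 30-s intervals, last minus first.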
HTT aggregate: qHTS Multiplex Assay to Identify Dual Action Probes in a Cell Model of Huntington: Aggregate Formation (GFP) | 220,000 tested, 1.1% active | Potency, µM (top dose mostly 46.1 µM), actives largely listed as inhibitors | PC12 HttQ103-GFP aggregates, Acumen cytometry, 40 h; note: nearly all actives have a fitted effect of over 60% in size
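Aggregates are detected as GFP objects 1–25 µm with signal 6 STDEV over background in lysates of induced PC12 cells. These carry Huntingtin exon 1 with 103 glutamines fused to GFP under an ecdysone promoter; compounds titrated.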
Numbers stand for hits; [ ] = another dose, or the depositor's remark. Unless noted, calls come from the whole dose curve; as a rule, active = well fitted curve in the direction sought with a large enough effect; inconclusive = small, poorly fitted or top-dose-only effect, or another doubt; inactive = no such curve, though single readings can be large; an effect the other way counts as inactive or inconclusive.

How did Cn1cc(/C=C2\SC(=O)NC2=S)c2ccccc21 do in these assays?
ALDH1A1 block: 1.4µM; HTT ATP protect: inactive; HTT aggregate: inconclusive

Results for COc1ccc(N2CCN(C(=O)CCc3c[nH]c4ccccc34)CC2)cc1 ?
ALDH1A1 block: inactive; HTT aggregate: inactive

How did CCOc1ccc(NC(=O)c2sc(-n3nc(C)c(CCC(C)C)c3C)nc2C)cc1 do in these assays?
Lamin A splicing: inactive

Results for O=S(=O)(c1cccs1)N1CCN(C/C=C/c2ccccc2)CC1 ?
Lamin A splicing: inconclusive; ALDH1A1 block: inconclusive; HTT ATP protect: inactive[10 µM]; HPGD block: inactive; HTT aggregate: inactive

Results for Cc1oc2c(O)c(O)ccc2c(=O)c1-c1cnn(-c2ccccc2)c1 ?
Lamin A splicing: inactive; ALDH1A1 block: 28µM; HTT ATP protect: inactive; HPGD block: 18µM; HTT aggregate: inactive

What do the screens show for `CC1CCCN(C(=O)C(C)Nc2cc(Cl)ccc2N2CCOCC2)C1` (stereo not given)?
ALDH1A1 block: 10µM; HTT ATP protect: inactive; HTT aggregate: inactive

What do the screens show for `Cc1ccc(-n2nnnc2CNC(=O)C(C)C)cc1C`?
Lamin A splicing: inactive

What do the screens show for `COc1ccc(OC2C(O)COC2/C=C/C#Cc2ccc(F)cc2F)cc1` (stereo not given)?
ALDH1A1 block: inactive[13.5 µM]; HTT ATP protect: inactive[10 µM]

What do the screens show for `CCOC(=O)C1(CCOc2ccccc2)CCN(Cc2ccc3nonc3c2)CC1`?
ALDH1A1 block: 28µM; HTT ATP protect: inactive[10 µM]; HTT aggregate: inactive[9.22 µM]

How did COc1cc(/C=C2/C(=O)c3cccc([N+](=O)[O-])c3C2=O)c(Br)cc1O do in these assays?
Lamin A splicing: inconclusive; ALDH1A1 block: 8.91µM; HPGD block: 1.41µM; HTT aggregate: inactive

What do the screens show for `O=C(/C=C/c1ccccc1)N1CCC(c2ccccc2)C1` (stereo not given)?
Lamin A splicing: inactive; ALDH1A1 block: inactive; HTT ATP protect: inactive[10 µM]; HPGD block: inconclusive; HTT aggregate: inactive

How did Cc1ccc(-n2ncc(C(=O)N3CCN(C4CCCCC4)CC3)c2C2CCN(C(=O)OC(C)(C)C)CC2)cc1 do in these assays?
Lamin A splicing: inactive

How did Cc1nc2ccccn2c1C(=O)N=Nc1c(O)n(CCC(C)C)c2ccccc12 do in these assays?
Lamin A splicing: inactive; ALDH1A1 block: inconclusive; HTT ATP protect: inactive[10 µM]; HPGD block: inactive; HTT aggregate: 35.5µM

Results for CC(=O)N1C2(C=CC1(C)C(=O)NCc1ccc(C)o1)CCCCC2 (stereo not given) ?
ALDH1A1 block: 22µM; HTT ATP protect: inactive; HPGD block: inactive

Results for O=C(NNC(=O)C(c1ccccc1)c1ccccc1)c1ccccn1 ?
Lamin A splicing: inconclusive; ALDH1A1 block: inactive; HTT ATP protect: inactive[10 µM]; HPGD block: inactive; HTT aggregate: 10µM

What do the screens show for `S=C(NCC1CCCO1)N1CCN(c2nc(-c3ccccc3)cs2)CC1` (stereo not given)?
Lamin A splicing: inconclusive; ALDH1A1 block: inconclusive; HTT ATP protect: inactive[10 µM]; HTT aggregate: inactive[9.22 µM]

Results for Cc1ccc(-c2c(C(=O)NCc3ccc(F)cc3)oc(=O)c3ccccc23)cc1 ?
Lamin A splicing: inactive; ALDH1A1 block: 7.1µM; HTT ATP protect: inconclusive; HPGD block: inactive; HTT aggregate: inactive

How did Cc1ccc(CCNC(=O)c2c[nH]c3ccc(S(=O)(=O)Nc4cccc(C(F)(F)F)c4)cc3c2=O)cc1 do in these assays?
Lamin A splicing: inactive

Results for CCc1ccc(CNC(=O)CN2C(=O)c3cccnc3Oc3ccc(Cl)cc32)cc1 ?
Lamin A splicing: inactive

How did CCOC(=O)C1CCCN(C/C(O)=C(\C#N)c2nc(-c3ccccc3)cs2)C1 (stereo not given) do in these assays?
Lamin A splicing: inactive; ALDH1A1 block: 32µM; HTT ATP protect: inactive[10 µM]; HPGD block: inactive; HTT aggregate: inactive

How did CC1(C)Cc2c(sc(NC(=O)c3ccccc3)c2C(=O)O)CO1 do in these assays?
ALDH1A1 block: 22µM

From PubChem
